The source of these data is PubChem BioAssay (Tox21).

The nature of test [1]: Caspase-3/7 induction in CHO-K1 cells by small molecules, qHTS assay (AID 1346980). Also: nearly all actives have a fitted effect of over 15% in size. In outline:
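Wild-type cells were seeded at 1,500 per well and settled 5 hr at 37 C, 5% CO2, then exposed to DMSO-dissolved compounds for 17 hr. Caspase-Glo 3/7 reagent was added, and luminescence was read after 30min at room temperature.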

Test [2] in a line: Caspase-3/7 induction in HepG2 cells by small molecules, qHTS cell viability counter screen (AID 1346981). Also: series mostly up to about 92 µM; nearly all actives have a fitted effect of over 30% in size. In outline: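 Counter screen for cytotoxicity: HepG2 exposed 16 hr to compounds, then CellTiter-Fluor viability signal (fluorescence, 1 hr reagent incubation).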
Test [3] concerns the target Nuclear receptor subfamily 1 group I member 2 (Homo sapiens) (UniProt O75469). Kind of test: Human pregnane X receptor (PXR) small molecule agonists, qHTS assay (AID 1346982). Also: nearly all actives have a fitted effect of over 35% in size. Also: potency is read from the fitted curve at half-maximal effect. The gist of the method:
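Luminescence (ONE-Glo, 30 min RT) after 24 hr compound exposure of PXR-Luc HepG2 cells; cells rested 5 hr post-plating in 5% charcoal-stripped FBS medium.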

Test [4] deals with Nuclear receptor subfamily 1 group I member 2 (Rattus norvegicus) (UniProt Q9R1A7). Kind of test: Rat pregnane X receptor (rPXR) activation by small molecules, qHTS assay (AID 1346983). Also: nearly all actives have a fitted effect of over 20% in size. As to conditions: rPXR luciferase reporter cells, One-Glo luminescence, 24 h; stronger effect = higher value. The gist of the method: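 Cell-based rPXR luciferase reporter assay, 2,000 cells per well, rested 5hr at 37 C before compound addition in DMSO, then 24 hr at 37 C. One-Glo reagent was added and luminescence read after 30 min at room temperature.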

Test [5] has as its target Acetylcholinesterase (Homo sapiens) (UniProt P22303). Kind of test: Acetylcholinesterase (AChE) small molecule antagonists: enzyme-based qHTS assay (AID 1347397; calls by dose curve; also: nearly all actives have a fitted effect of over 55% in size). As to conditions: Potency: AChE enzyme activity inhibition. The gist of the method:
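Recombinant human AChE, dispensed at 50 mU/mL, was preincubated with Tox21 10K compounds or DMSO vehicle for 30 min at room temperature. DTNB plus acetylthiocholine was then added, and thiocholine was measured colorimetrically after a further 10 min.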

For test [6] the target is unchanged. Briefly: Acetylcholinesterase (AChE) small molecule antagonists: fluorescence cell-based qHTS assay (AID 1347398; calls by dose curve; also: nearly all actives have a fitted effect of over 50% in size; also: potency is read from the fitted curve at half-maximal effect). Conditions: Potency: AChE activity. The gist of the method: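 Human SH-SY5Y cells were plated overnight at 37 C, exposed to compound for 30 min at 37 C, 5% CO2, then given acetylthiocholine plus Thiolite Green for 40 min at room temperature; thiocholine fluorescence (Ex/Em 490/520 nm) reports endogenous AChE activity.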

The target is the same in test [7]. Kind of test: Acetylcholinesterase (AChE) small molecule antagonists: enzyme-based qHTS assay with human liver microsomes (AID 1347399; calls by dose curve; also: nearly all actives have a fitted effect of over 60% in size). As to conditions: Potency: qHTS inhibition. The gist of the method: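 Recombinant human AChE (50 mU/mL in the enzyme mix) and human liver microsomes (0.25 mg/mL final) were preincubated with compound and NADPH (0.25 mg/mL final) for 30 min at 37 C. Acetylthiocholine/DTNB was then added; thiocholine was read colorimetrically after 10 min at room temperature.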

Test [8] concerns the target Cytochrome P450 2D6 (Homo sapiens) (UniProt P10635). Kind of test: Cytochrome P450 Family 2 Subfamily D Member 6 (CYP2D6) small molecule antagonists: luciferase reporter qHTS assay (AID 1671196). Also: nearly all actives have a fitted effect of over 50% in size. Also: potency is read from the fitted curve at half-maximal effect. The gist of the method:
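Inhibition of CYP2D6 was gauged by loss of luminescence, since light produced tracks the luciferin generated from a proluciferin substrate. A 10 min room-temperature preincubation preceded 1 h NADPH-supported turnover.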

Test [9] addresses Cytochrome P450 2C19 (Homo sapiens) (UniProt P33261). Kind of test: Cytochrome P450 Family 2 Subfamily C Member 19 (CYP2C19) small molecule antagonists: luciferase reporter qHTS assay (AID 1671197). Also: nearly all actives have a fitted effect of over 65% in size. Also: potency is read from the fitted curve at half-maximal effect. The gist of the method: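 P450-Glo CYP2C19 screening system; proluciferin substrate; DMSO compound stocks; 10 min RT preincubation; NADPH regeneration, 1 h at 37C; luciferin detection reagent, 20 min RT; luminescence as RLU.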

Test [10] concerns the target Cytochrome P450 2C9 (Homo sapiens) (UniProt P11712). Briefly: Cytochrome P450 Family 2 Subfamily C Member 9 (CYP2C9) small molecule antagonists: luciferase reporter qHTS assay (AID 1671198). Also: nearly all actives have a fitted effect of over 50% in size. Also: potency is read from the fitted curve at half-maximal effect. In outline: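 CYP2C9 activity was measured with a P450-Glo proluciferin substrate. Enzyme–substrate mix was held with compound for 10 min at room temperature, then NADPH regeneration solution was added for 1 h at 37C. Luciferin product was read as luminescence.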

Test [11] has as its target Cytochrome P450 1A2 (Homo sapiens) (UniProt P05177). Kind of test: Cytochrome P450 Family 1 Subfamily A Member 2 (CYP1A2) small molecule antagonists: luciferase reporter qHTS assay (AID 1671199). Also: nearly all actives have a fitted effect of over 50% in size. Also: potency is read from the fitted curve at half-maximal effect. In outline: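 Signal from luciferin formed by CYP1A2 from a proluciferin substrate is read as luminescence, expressed in relative luminescence units. Compounds sit with enzyme 10 min, NADPH-driven reaction runs 1 h, all at room temperature.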

For test [12], the target named is Voltage-gated inwardly rectifying potassium channel KCNH2 (Homo sapiens) (UniProt Q12809). Briefly: Human Ether-a-go-go-Related Gene (hERG) channel small molecule antagonists: fluorescence cell-based qHTS assay (AID 1671200). Also: nearly all actives have a fitted effect of over 50% in size. Also: potency is read from the fitted curve at half-maximal effect. The gist of the method:
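U2OS cells expressing the channel were plated at 1000 cells/well, incubated overnight at 37 C, then loaded with FluxOR II thallium-sensitive dye for 1 h at room temperature in the dark, with a further 10 min at room temperature before stimulation.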

Test [13] addresses Cytochrome P450 3A4 (Homo sapiens) (UniProt P08684). Briefly: Cytochrome P450 Family 3 Subfamily A Member 4 (CYP3A4) small molecule antagonists: luciferase reporter qHTS assay (AID 1671201). Also: nearly all actives have a fitted effect of over 50% in size. Also: potency is read from the fitted curve at half-maximal effect. In outline:
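P450-Glo CYP3A4 system with proluciferin substrate; compounds preincubated 10 min RT with enzyme-substrate mix, then NADPH regeneration added for 1 h RT. Detection reagent 20 min, luminescence read as relative luminescence units.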

The target in test [14] is Nuclear receptor subfamily 1 group I member 2 (Homo sapiens) (UniProt O75469). Briefly: CYP3A4 induction through human pregnane X receptor (PXR) by small molecules, qHTS assay (AID 1346984). Also: nearly all actives have a fitted effect of over 40% in size. The gist of the method: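 DPX-2 reporter cells; 24h cpd, 37C; Luciferin-IPA 3uM final x3h; One-Glo 30 min RT; lumi read.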
Test [15] shares this target. Briefly: Human pregnane X receptor (PXR) activation by small molecules, qHTS assay (AID 1346985). Also: nearly all actives have a fitted effect of over 40% in size. Also: potency is read from the fitted curve at half-maximal effect. In outline:
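DPX-2 cells (HepG2 co-transfected with a PXR response element and a CYP3A4-promoter luciferase construct) were seeded at 2,000 per well, rested 5 hr at 37C, then exposed to DMSO-dissolved compounds for 24 hr. Activation was read as luciferase luminescence.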

Where “and” joins values, the source holds several entries; their conditions need not be identical. Equal values may be shown once. Inconclusive results are not listed. More than one record can exist for a structure, and the calls need not agree. Calls of active or inactive are those of the source. Unless noted, calls follow the shape of the dose curve; as a rule, active = well fitted curve in the direction sought with a large enough effect in the repeat runs; inconclusive = weak or mixed curves; inactive = no such curve, though single readings can be large; an effect the other way counts as inactive or inconclusive.
% is scaled to controls: 0 for no effect and ±100 for the full control effect.

Cytochrome P450 2C19 (Homo sapiens), sequence (P33261 whole entry, looked up): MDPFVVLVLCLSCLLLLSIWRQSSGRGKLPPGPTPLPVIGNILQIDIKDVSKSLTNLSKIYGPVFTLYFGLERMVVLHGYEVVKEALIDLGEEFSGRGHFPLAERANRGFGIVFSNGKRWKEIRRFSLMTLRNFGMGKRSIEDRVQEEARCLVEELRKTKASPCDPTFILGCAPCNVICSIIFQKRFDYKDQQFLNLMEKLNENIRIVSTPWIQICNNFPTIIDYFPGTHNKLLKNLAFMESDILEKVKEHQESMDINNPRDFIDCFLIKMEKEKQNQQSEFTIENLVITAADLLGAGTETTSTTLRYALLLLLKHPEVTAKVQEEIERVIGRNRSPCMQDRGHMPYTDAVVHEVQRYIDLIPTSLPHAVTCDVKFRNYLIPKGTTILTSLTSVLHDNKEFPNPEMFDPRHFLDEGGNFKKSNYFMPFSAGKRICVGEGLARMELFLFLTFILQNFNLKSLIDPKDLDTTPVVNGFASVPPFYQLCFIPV
Cytochrome P450 1A2 (Homo sapiens), sequence (P05177 whole entry, looked up): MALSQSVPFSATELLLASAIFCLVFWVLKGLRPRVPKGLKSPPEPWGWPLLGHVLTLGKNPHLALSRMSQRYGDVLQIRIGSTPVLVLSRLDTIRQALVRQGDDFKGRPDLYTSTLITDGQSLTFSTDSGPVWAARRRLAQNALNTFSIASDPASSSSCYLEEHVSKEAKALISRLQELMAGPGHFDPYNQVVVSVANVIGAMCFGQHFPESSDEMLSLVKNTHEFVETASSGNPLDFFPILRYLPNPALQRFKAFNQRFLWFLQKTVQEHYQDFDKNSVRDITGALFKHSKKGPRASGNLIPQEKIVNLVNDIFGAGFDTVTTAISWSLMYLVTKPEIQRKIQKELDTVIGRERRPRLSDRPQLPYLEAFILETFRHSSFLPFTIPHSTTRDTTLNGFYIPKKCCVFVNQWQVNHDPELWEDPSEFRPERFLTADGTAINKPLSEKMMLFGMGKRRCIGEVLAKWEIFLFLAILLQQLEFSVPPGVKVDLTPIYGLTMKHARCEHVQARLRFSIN
Acetylcholinesterase (Homo sapiens), sequence (P22303 whole entry, looked up): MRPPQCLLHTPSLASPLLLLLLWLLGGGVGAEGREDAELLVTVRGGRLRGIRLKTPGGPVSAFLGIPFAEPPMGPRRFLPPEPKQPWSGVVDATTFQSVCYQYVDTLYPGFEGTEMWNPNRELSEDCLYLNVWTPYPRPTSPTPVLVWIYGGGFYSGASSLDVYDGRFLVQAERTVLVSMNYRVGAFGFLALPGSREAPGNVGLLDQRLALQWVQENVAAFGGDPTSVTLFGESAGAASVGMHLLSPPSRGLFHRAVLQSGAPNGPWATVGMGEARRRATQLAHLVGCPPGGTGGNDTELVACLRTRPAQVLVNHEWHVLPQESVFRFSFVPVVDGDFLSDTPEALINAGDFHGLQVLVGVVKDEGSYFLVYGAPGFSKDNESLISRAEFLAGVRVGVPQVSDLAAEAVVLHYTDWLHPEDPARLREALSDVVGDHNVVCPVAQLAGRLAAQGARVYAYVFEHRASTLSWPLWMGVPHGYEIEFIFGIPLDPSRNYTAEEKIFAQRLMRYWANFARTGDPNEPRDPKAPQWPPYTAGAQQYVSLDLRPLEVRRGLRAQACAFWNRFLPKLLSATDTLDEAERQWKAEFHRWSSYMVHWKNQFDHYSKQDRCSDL
Cytochrome P450 2C9 (Homo sapiens), sequence (P11712 whole entry, looked up): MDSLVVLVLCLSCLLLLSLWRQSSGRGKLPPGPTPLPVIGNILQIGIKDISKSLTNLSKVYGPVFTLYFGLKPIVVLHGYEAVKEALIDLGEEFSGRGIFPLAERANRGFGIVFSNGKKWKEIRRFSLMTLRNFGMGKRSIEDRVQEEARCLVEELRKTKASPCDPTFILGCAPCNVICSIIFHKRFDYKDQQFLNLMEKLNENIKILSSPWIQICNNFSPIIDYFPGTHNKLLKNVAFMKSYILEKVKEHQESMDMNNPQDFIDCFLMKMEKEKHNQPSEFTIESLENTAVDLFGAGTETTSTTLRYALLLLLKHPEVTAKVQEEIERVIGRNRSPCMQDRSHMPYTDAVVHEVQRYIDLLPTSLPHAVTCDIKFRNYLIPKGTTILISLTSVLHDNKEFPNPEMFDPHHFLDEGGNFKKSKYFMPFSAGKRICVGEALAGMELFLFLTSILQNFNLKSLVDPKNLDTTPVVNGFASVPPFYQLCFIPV
Cytochrome P450 3A4 (Homo sapiens), sequence (P08684 whole entry, looked up): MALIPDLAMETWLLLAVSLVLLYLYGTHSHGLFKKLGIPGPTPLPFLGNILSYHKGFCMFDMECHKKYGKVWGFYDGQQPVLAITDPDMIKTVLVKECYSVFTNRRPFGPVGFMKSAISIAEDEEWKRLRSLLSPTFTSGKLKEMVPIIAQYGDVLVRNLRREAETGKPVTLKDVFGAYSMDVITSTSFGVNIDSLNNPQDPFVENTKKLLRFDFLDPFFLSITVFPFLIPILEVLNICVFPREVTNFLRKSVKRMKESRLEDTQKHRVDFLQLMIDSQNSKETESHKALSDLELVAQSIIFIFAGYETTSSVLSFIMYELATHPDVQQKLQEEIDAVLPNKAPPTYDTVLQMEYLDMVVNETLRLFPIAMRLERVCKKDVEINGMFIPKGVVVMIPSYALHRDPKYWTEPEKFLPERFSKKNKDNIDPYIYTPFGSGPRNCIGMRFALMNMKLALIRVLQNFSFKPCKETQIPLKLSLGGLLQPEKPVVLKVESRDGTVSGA
Nuclear receptor subfamily 1 group I member 2 (Rattus norvegicus), sequence (Q9R1A7 whole entry, looked up): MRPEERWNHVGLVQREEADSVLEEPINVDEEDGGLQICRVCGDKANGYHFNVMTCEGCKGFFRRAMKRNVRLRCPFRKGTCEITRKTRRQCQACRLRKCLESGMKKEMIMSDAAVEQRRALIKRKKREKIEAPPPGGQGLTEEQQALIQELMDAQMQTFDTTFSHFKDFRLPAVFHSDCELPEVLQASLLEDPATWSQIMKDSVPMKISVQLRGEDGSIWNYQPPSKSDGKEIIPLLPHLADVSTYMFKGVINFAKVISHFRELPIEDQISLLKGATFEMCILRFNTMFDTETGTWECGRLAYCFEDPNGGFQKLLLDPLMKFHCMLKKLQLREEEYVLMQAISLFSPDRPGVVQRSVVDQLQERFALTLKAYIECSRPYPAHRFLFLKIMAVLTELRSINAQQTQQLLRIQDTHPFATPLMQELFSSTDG
Nuclear receptor subfamily 1 group I member 2 (Homo sapiens), sequence (O75469 whole entry, looked up): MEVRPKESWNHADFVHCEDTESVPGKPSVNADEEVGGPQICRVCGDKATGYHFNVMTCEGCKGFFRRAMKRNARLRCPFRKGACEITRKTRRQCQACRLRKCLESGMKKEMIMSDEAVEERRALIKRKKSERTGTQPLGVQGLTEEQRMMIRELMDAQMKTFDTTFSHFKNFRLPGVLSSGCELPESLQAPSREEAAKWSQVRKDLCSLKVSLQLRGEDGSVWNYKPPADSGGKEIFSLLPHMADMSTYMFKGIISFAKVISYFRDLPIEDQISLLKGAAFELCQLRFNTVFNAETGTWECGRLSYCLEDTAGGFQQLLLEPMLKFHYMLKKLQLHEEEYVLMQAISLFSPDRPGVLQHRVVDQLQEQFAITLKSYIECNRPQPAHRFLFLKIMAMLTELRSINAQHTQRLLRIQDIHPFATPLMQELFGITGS
Cytochrome P450 2D6 (Homo sapiens), sequence (P10635 whole entry, looked up): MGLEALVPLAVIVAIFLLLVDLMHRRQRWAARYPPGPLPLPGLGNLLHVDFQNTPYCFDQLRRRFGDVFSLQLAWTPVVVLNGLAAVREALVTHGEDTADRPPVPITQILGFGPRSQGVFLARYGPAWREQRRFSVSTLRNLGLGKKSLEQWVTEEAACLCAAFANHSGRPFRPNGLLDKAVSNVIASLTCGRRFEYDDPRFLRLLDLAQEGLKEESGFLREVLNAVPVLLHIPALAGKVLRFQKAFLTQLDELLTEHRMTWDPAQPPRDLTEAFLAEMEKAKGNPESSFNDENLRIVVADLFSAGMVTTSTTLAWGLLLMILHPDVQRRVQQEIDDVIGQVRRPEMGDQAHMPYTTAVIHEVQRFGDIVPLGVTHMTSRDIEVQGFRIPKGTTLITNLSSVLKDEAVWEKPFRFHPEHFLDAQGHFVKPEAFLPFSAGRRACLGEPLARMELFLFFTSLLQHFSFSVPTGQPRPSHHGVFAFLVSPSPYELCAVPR

Turning to `COCC(=O)N(c1c(C)cccc1C)C(C)C(=O)OC` (stereo not given), the Potency result in test [1], in test [2], in [3], in [5], in test [6] and in [7] was “inactive” in each case. The Potency entry in [8], in [11], in [12] and in test [13] was “inactive” in each case. Also, the max activation in [4] was 0.174% (inactive). For the same compound, the Potency in test [9] is 41 µM (active) and 39.8 µM (active) and inactive; in test [10], 70.9 µM (active) and inactive.
As to `Oc1cccc2cccnc12`, the Potency result in [1], in [2] and in test [12] was “inactive” each time. For the same compound, the max activation in test [4] was -0.611% (inactive).
Regarding `CC(=O)[O][Hg][c]1ccccc1`, the Potency entry in test [1], in test [3], in test [5] and in [7] was “inactive” in each case. In test [4], the max activation is -23.3% (inactive). Besides, the call in test [14] was inactive. In addition, the Potency was 10 µM (active) in [15]; 62.7 µM (active) and 56.4 µM (active) in test [6]; 353 nM (active) and 564 nM (active) and 1.74 µM (active) in test [8]; 8.86 µM (active) and 8.94 µM (active) and 17.4 µM (active) in test [9]; 3.96 µM (active) and 2.52 µM (active) and 4.36 µM (active) in [10]; 17.7 µM (active) and 22.4 µM (active) and 27.5 µM (active) in test [11]. Also, the Potency is 13.7 µM (active) and 13.8 µM (active) in [12]; 4.98 µM (active) and 7.96 µM (active) and 12.3 µM (active) in [13].
For the compound `O=C(O)COc1ccc(Cl)cc1Cl`, the Potency result in [1], in [2], in test [3], in test [5], in [6] and in test [7] was “inactive” throughout. The Potency result in test [12] and in [13] was “inactive” each time. Further, the Potency entry is “inactive and 35.6 µM (active)” in test [8]; 70.7 µM (active) and inactive in [9]; 31.6 µM (active) and inactive in test [11].
As to `O=C(O)C(Cl)Cl`, the Potency entry in [1], in [3], in test [15], in [5], in test [6] and in test [7] was “inactive” each time. For the same compound, the Potency result in test [9], in test [10], in test [11], in [12] and in test [13] was “inactive” each time. Besides, the max activation in [4] was -1.74% (inactive). Further, the outcome in [14] was inactive. For the same compound, the Potency in [8] was 29.1 µM (active) and inactive.
Take `CC(=O)O`: the Potency result in test [1] and in test [12] was “inactive” throughout.
`CCCC[n+]1ccccc1C`: the Potency entry in test [1], in [3], in test [8], in test [9], in [10] and in test [11] was “inactive” in each case. In addition, the Potency result in test [12] and in [13] was “inactive” each time.
Regarding `CCCCn1cc[n+](C)c1C`, the Potency result in [1], in test [3], in test [8], in [9], in test [10] and in test [12] was “inactive” in each case. In [13], the Potency result was “inactive”. Also, the Potency entry in test [11] is “inactive and 35.9 µM (active)”.
For the compound `O=C(O)c1nc(Cl)ccc1Cl`, the Potency result in test [1], in [3], in [5], in test [6], in test [7] and in [8] was “inactive” in each case. Besides, the Potency entry in test [9], in test [10], in test [11], in [12] and in test [13] was “inactive” throughout.
For `CCC[N+]1(C)CCCCC1`, the Potency result in [1], in [3], in test [5], in test [6], in test [7] and in test [8] was “inactive” in each case. Moreover, the Potency entry in test [9], in test [10], in test [11], in [12] and in test [13] was “inactive” in each case.
With `COc1ccc(N)cc1`, the Potency result in test [1], in test [11], in test [12] and in test [13] was “inactive” each time. The Potency in [3] was 60.6 µM (active); in test [9], 39.9 µM (active) [middle of 4 runs]; in test [10] it was 39.9 µM (active).
As to `CCCC[N+]1(C)CCCC1`, the Potency entry in test [1], in [3], in test [8], in test [10], in test [11] and in test [12] was “inactive” throughout. For the same compound, the Potency entry in test [13] is “inactive”. Besides, the Potency entry in [9] was “inactive and 40.2 µM (active)”.
In the case of `O=[N+]([O-])c1ccccc1O`, the Potency entry in test [1], in [3], in test [5], in [6], in [7] and in test [9] was “inactive” throughout. Besides, the Potency entry in test [10], in test [12] and in test [13] was “inactive” throughout. Besides, in test [8], the Potency is 31.6 µM (active) and inactive.
Regarding `CC(Cl)(Cl)C(=O)O`, the Potency entry in test [1], in test [5], in [6], in [7], in test [8] and in [9] was “inactive” throughout. Moreover, the Potency entry in test [11], in [12] and in [13] was “inactive” in each case. Also, the Potency entry in test [3] was “inactive and 61.3 µM (active)”; in [10], “inactive and 63.3 µM (active)”.
Regarding `C[N+](C)(C)Cc1ccccc1`, the Potency result in test [1], in [3], in [5], in test [6], in test [7] and in test [11] was “inactive” throughout. Besides, the Potency entry in test [12] and in [13] was “inactive” in each case. The Potency in test [8] is 7.93 µM (active) and inactive and 20 µM (active); in [9] it was 31.6 µM (active) and inactive; in [10] it was 79.6 µM (active) and inactive.
On to `CCCCCC[n+]1ccccc1`, for which the Potency entry in test [1], in test [9], in test [10], in test [11], in test [12] and in [13] was “inactive” throughout. For the same compound, the Potency in test [3] was 11 µM (active) and inactive.
